Each structure is given as a SMILES string. About 2,100 (0.58%) of roughly 360,000 compounds were called active. The list comes from a sample in which actives are over-represented; it also holds similar structures and randomly drawn compounds. Values without a mark were called inactive. Rule as the data show it: active = inhibition above about 36%; inactive = the rest.

For the assay, the target named is NEDD8-conjugating enzyme Ubc12 (Homo sapiens) + NEDD8-activating enzyme E1 regulatory subunit (Homo sapiens) (UniProt P61081+Q13564). The experiment in a line: NEDD8 transfer onto cullin, blockade – biochemical, TR-FRET, uHTS, NAE and Ubc12, primary screen (AID 651699). The following applies: TR-FRET cullin neddylation, at 25 µM, stronger effect = higher value.
Sequence of NEDD8-conjugating enzyme Ubc12 (Homo sapiens) + NEDD8-activating enzyme E1 regulatory subunit (Homo sapiens) (P61081 whole entry, looked up): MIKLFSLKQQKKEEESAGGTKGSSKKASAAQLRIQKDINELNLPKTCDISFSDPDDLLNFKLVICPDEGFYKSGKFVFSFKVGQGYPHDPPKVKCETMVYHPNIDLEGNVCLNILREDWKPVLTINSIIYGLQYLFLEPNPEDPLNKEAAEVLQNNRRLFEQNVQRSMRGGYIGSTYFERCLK
Sequence of NEDD8-conjugating enzyme Ubc12 (Homo sapiens) + NEDD8-activating enzyme E1 regulatory subunit (Homo sapiens) (Q13564 whole entry, looked up): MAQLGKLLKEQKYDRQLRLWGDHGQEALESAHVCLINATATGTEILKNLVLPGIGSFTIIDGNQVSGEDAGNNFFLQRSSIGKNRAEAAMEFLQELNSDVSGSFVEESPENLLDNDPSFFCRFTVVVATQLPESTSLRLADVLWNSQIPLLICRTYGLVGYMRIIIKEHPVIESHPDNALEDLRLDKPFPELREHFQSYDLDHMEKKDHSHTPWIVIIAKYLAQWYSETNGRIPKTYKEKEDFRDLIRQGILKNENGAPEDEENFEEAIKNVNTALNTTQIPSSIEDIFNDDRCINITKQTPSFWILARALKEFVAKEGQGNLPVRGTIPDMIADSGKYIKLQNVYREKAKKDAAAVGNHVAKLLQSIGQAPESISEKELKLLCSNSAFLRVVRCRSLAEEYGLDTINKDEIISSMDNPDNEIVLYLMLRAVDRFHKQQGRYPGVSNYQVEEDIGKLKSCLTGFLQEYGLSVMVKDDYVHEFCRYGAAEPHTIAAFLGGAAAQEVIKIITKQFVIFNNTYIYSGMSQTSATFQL
`CC1(C)CC(=O)C2=C(C1)Nc1cc(C(=O)c3ccccc3)ccc1NC2c1ccccn1` (configuration not stated): the inhibition was 24.5%.
For the compound `COc1ccc(C2CC(c3cccs3)=NN2C(=O)CSc2nnc(N)s2)cc1OC` (configuration not stated), the inhibition is -4.71%.
Regarding `O=C(C1CC1)N1N=C(c2ccc(Br)cc2)CC1(O)C(F)(F)F` (configuration not stated), the inhibition is -17%.
Consider `CC(=O)OCC(C)n1c(=O)c2ccccc2n1C(C)=O` (configuration not stated), for which the inhibition was 16.7%.
For `O=C(N/N=C/c1ccsc1)c1cc(O)cc(O)c1`, the inhibition is -1.8%.
With `N#Cc1ccccc1CN1C(=O)S/C(=C/c2cccn2-c2cccc(C(=O)O)c2)C1=O`, the inhibition was -29.6%.
Consider `Cc1ccc2nsnc2c1NC(=O)c1ccccc1[N+](=O)[O-]`, for which the inhibition was -26.4%.
With `O=C1NC(c2ccncc2)Nc2sc3c(c21)CCCC3` (configuration not stated), the inhibition was 44.1% (active).
`COc1c(C(C)C)oc2cc3oc(=O)ccc3cc12`: the inhibition was 36.1%.
With `O=C(CSc1ccc(/C=N/NC(=O)c2cccc(F)c2)o1)Nc1ccccc1`, the inhibition is -3.46%.
Turning to `CC1CCC2CCCCC2N1C(=O)c1cc([N+](=O)[O-])cc([N+](=O)[O-])c1` (configuration not stated), the inhibition was -35.2%.
With `COc1cc(F)c(C2=CC(=O)CC(C)(C)C2)cc1F`, the inhibition was -23.8%.
With `O=C(NCCCO)c1cc2c([nH]c3ccccc32)c(-c2ccc(F)cc2)n1` the figure was 44.3% (active); with `Cc1ccccc1NC(=O)COc1cccc2c1CCNC2=O`, -9.32%.
In the case of `Cc1ccc(NC(=O)COc2ccc(/C=N\NC(=O)c3cccnc3)cc2)cc1C`, the inhibition was 56% (active).
On to `CC(C)C1N=C2c3ccccc3N=C(SCC(=O)c3ccc(O)c(O)c3)N2C1=O` (configuration not stated), for which the inhibition is -18.8%.
The figure for `CCC(C)c1ccc(NC(=S)NCc2ccccn2)cc1` (configuration not stated) is 3.21%; for `CCN1CCCC1CNc1ncnc2c1[nH]c1ccc(F)cc12` (configuration not stated) it is 37% (active).
Regarding `CC(C)C[C@H]1CNC(=O)C(=O)N1C[C@@H]1CCCN1C[C@H](Cc1ccccc1)N1C[C@H](CC(C)C)N(CC2CCCCCC2)C(=O)C1=O`, the inhibition is 7.12%.
For the compound `O=C1c2cccc(OCC(=O)N3N=C(c4cccs4)CC3c3ccc(F)cc3)c2CCN1Cc1ccccc1` (configuration not stated), the inhibition is -25.8%.
With `COCCn1nnnc1C(c1cc2ccc(OC)cc2[nH]c1=O)N1CCc2ccccc2C1` (configuration not stated) the figure was -11.9%; with `CC1CCN(C(=O)CN(c2ccc(Oc3ccccc3)cc2)S(C)(=O)=O)CC1`, 0.77%.
The figure for `O=C(NCc1nnnn1-c1ccc(Cl)cc1)c1ccc2c(c1)OCO2` is -5.24%; for `CCOC(=O)c1cc(C(=O)Nc2ccc(S(=O)(=O)Nc3ccc(OC)cc3)cc2)nn1C` it is -1.03%; for `O=C1OC(Cc2ccccc2)C(c2ccccc2)C1=O` (configuration not stated) it is -10.9%.
The figure for `COCCn1c(C)cc(C(=O)CSc2nnc(C3CC3)n2C2CC2)c1C` is 2.64%; for `CCN(C[C@H]1N[C@@](CC)(C(=O)OC)[C@H]2C(=O)N(Cc3ccccc3)C(=O)[C@@H]12)S(=O)(=O)c1ccc(C(F)(F)F)cc1` it is 2.27%.
As to `CC(C)CC1(C)NC(=O)N(CC(=O)Nc2ccc3c(c2)OCCO3)C1=O` (configuration not stated), the inhibition was -8.52%.
`Cc1ccc(-n2ncc3c(Nc4cccc(C(=O)O)c4)ncnc32)cc1`: the inhibition was 38.5% (active).
For `Cc1noc(C)c1COc1cccc(C(=O)Nc2cccnc2)c1`, the inhibition is -1.48%.
Take `CCOc1ccc(NS(=O)(=O)c2ccc(C)c(C(N)=O)c2)cc1`: the inhibition is -4.92%.
As for `COc1ccc(CNC(=O)C(=O)N2CCC3(CC2)OCCN3S(=O)(=O)c2ccc(C)cc2)cc1`, the inhibition was 4.54%.

One may read the inhibition as the change of the read-out against control, counted positive when it falls.

The values are drawn from PubChem BioAssay AID651699 (Sanford-Burnham Center for Chemical Genomics, 2012).
